Laboratory results taken from PubChem BioAssay.
Unmarked numbers belong to inactive results. The source made the active and inactive calls.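 The calls were made as follows, unless noted: active = compounds that lower viability of the colon cancer cells in the luminescence readout, with no numeric limit stated; inactive = the rest.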

Columns and labels:
[1] = stimulators of insulin release from INS-1E, primary screen, cell-based, 5 mM glucose, NPC library (AID 1117329;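 active = compound raises insulin release from rat beta cells at 5 mM glucose, no numeric limit stated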; also: reference of the scale not given here); conditions: rat INS-1E insulin secretion, at 10 µM, active compounds read high
[2] = growth inhibition of GSK3B-pretreated HCT116 cells – cell-based, CellTiter-Glo, 0.2 to 20 µM (AID 1117336;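 active = compounds lowering colon cancer cell viability after pretreatment blocking the GSK3B kinase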); conditions: HCT116 viability after GSK3B inhibitor, at 20 µM, active compounds read high
[3] = inhibition of endothelial tube formation, primary screen, imaging, VEGF stimulated, CD31 staining, tube area, NPC library (AID 1117340;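 active = compound that reduces growth-factor-driven endothelial tube area in a mixed cell culture, no cutoff stated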); conditions: VEGF-stimulated ADSC/ECFC co-culture, at 10 µM, active compounds read high
[4] = glucagon-like peptide 1 release enhancers, primary assay, NCI-H716 cell line, NPC library (AID 1117341;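 active = compound raises GLP1 secretion from the human gut endocrine cells, with no numeric limit stated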; also: reference of the scale not given here); conditions: NCI-H716 cells, at 10 µM, active compounds read high
[5] = HCT116 colon cancer cell growth inhibition, primary screen, CellTiter-Glo luminescence, NPC library (AID 1117342;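 active = compounds that lower survival of HCT116 colon cancer cells in the luminescence readout, no numeric limit stated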); conditions: at 20 µM (top of the series)
[6] = CellTiter-Glo luminescent readout of SW480 viability loss, NPC library primary (AID 1117343); conditions: CellTiter-Glo luminescence; at 20 µM (top of the series)
[7] = decreased DLD-1 cellular survival, CellTiter-Glo luminescent readout, NPC compound collection, primary HTS (AID 1117346;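 active = compounds that lower survival of DLD-1 colon cancer cells in the luminescence readout, no cutoff given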); conditions: DLD-1 viability, CellTiter-Glo luminescence; at 20 µM (top of the series)
[8] = target: 6-phosphogluconate dehydrogenase, decarboxylating (Homo sapiens) (UniProt P52209); assay: 6PGD enzyme inhibitors, primary screen, biochemical, human, recombinant enzyme, NADPH absorbance (AID 1159550;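 active = at least 20% inhibition of 6-phosphogluconate dehydrogenase activity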); conditions: recombinant 6PGD, NADPH absorbance 341 nm; at 10 µM; active compounds read high
Sequence of 6-phosphogluconate dehydrogenase, decarboxylating (Homo sapiens) (P52209 whole entry, looked up): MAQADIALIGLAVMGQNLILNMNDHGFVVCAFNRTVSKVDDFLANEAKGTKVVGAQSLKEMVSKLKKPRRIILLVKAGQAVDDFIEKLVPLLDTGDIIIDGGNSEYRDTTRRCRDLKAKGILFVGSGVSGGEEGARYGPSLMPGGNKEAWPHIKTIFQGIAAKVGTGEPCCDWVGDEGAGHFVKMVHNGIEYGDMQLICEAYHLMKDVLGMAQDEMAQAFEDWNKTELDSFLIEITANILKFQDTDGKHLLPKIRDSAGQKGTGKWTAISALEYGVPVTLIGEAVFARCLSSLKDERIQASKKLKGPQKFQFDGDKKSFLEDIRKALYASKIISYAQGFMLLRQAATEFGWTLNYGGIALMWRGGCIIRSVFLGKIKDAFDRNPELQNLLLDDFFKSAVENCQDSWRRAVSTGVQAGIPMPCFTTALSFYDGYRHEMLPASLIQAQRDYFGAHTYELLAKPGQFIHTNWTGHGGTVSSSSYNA

| Structure (SMILES) | insulin secretion stimulation [1] [%] | viability decrease [2] [%] | tube area decrease [3] [%] | GLP1 secretion stimulation [4] [%] | inhibition of viability [5] [%] | viability decrease (inhibition) [6] [%] | viability decrease (inhibition) [7] | inhibition [8] [%] |
| --- | --- | --- | --- | --- | --- | --- | --- | --- |
| C[C@@H]1C[C@H]2[C@@H]3C[C@H](F)C4=CC(=O)C(Cl)=C[C@]4(C)[C@@]3(F)[C@@H](O)C[C@]2(C)[C@@]1(O)C(=O)CO | -0.6 | 6.2 | -1.8 | 4.6 | 33.1 | 12 | 8.3% |  |
| C[C@]12C[C@H](O)[C@H]3[C@@H](CCC4=CC(=O)CC[C@@]43C)[C@@H]1CC[C@@H]2C(=O)CO | 1.6 | -24.9 | 9.5 | 0.3 | -2.93 | 37.4 | 8.6% |  |
| O=C(CCCCC(=O)Nc1c(I)cc(I)c(C(=O)O)c1I)Nc1c(I)cc(I)c(C(=O)O)c1I | -1.2 | -15.2 | 5.5 | -3.5 | -1.4 | 7.4 | -2.6% | 15.2 |
| CN1[C@@H]2CC[C@H]1CC(OC(=O)C(O)c1ccccc1)C2 (stereo partly drawn) | 3.1 | 15 | -13.1 | 1 | 28 | 22.2 | -0.2% | -3.32 |
| C[C@]12CC[C@@H]3c4ccc(O)cc4CC[C@H]3[C@@H]1CCC2=O | -1.5 | -6 | 21.8 | -1.2 | -35.2 | 32.8 | -3.45% | -17.4 |
| O=C(O)CCCC[C@@H]1SC[C@@H]2NC(=O)N[C@@H]21 | -0.9 | -1.65 | -24.1 | 1.6 | -15 | 33.7 | 4.5% | 12.7 |
| CC[C@]12CCCN3CCc4c(n(c5ccccc45)[C@@](O)(C(=O)OC)C1)[C@@H]32 | -1.7 | -2.5 | 25.6 | -2.6 | -43.9 | 0.1 | -31.5% | -2.98 |
| C[C@@H]1C[C@H]2[C@@H]3CCC4=CC(=O)C=C[C@]4(C)[C@@]3(F)[C@@H](O)C[C@]2(C)[C@H]1C(=O)CO | 7.5 | -14.3 | 6.7 | -0.7 | 9.7 | 3.5 | -5% |  |
| CC1=C(C(=O)O)N2C(=O)[C@@H](NC(=O)[C@H](N)c3ccc(O)cc3)[C@H]2SC1 | -0.5 | -2.2 | -4.7 | -0.3 | 7.3 | 7.8 | 7.3% | -1.37 |
| O=c1[nH]cnc2c1ncn2[C@@H]1O[C@H](CO)[C@@H](O)[C@H]1O | -0.1 | -12.4 | 2.1 | 0.9 | -0.1 | -39.7 | -12.5% | -10.6 |
| CC(=O)Oc1c(C)c(C)c2c(c1C)CC[C@@](C)(CCC[C@H](C)CCC[C@H](C)CCCC(C)C)O2 | 0.3 | -9.9 | -15.2 | 1.2 | 1.13 | -13.6 | -19.7% | 14 |
| Cc1cc2nc3c(=O)[nH]c(=O)nc-3n(C[C@H](O)[C@H](O)[C@H](O)CO)c2cc1C | 0.9 | -45.7 | 36.1 | -0.4 | 0.1 | 11.1 | -5.4% | -2.13 |
| CC(=O)OCC(=O)[C@@]1(O)[C@H](OC(C)=O)C[C@H]2[C@@H]3CCC4=CC(=O)C=C[C@]4(C)[C@@]3(F)[C@@H](O)C[C@@]21C | 2.1 | -9 | -8.6 | 2.4 | -8.2 | 18.4 | -14.1% | 14.6 |
| CO[C@@]1(NC(=O)CSCC#N)C(=O)N2C(C(=O)O)=C(CSc3nnnn3C)CS[C@@H]21 | -1.4 | -2.9 | -0.3 | -2.4 | -6.4 | -7.4 | -14.4% | -6.33 |
| NC/C=C/C(=O)O | 1.5 | -42.3 | -0.5 | -2.6 | 3.67 | 11.1 | -6.3% | 0.304 |
| COC(=O)[C@@H](N)CS | 1.6 | -1.8 | -0.7 | 4.1 | 3.2 | 17.6 | 23.2% (active) | 3.23 |
| CN(C)C(=O)Nc1ccc(Cl)c(Cl)c1 | -2.3 | -3.75 | -17.1 | -0.7 | -2.8 | 11.2 | 13.6% | -8.44 |
